Screening data as filed in PubChem BioAssay.
Shown are actives, neighbours in structure and some others; about 6.6% of the full set was active somewhere.
GDH-TPI inh – inhibits GDH-TPI coupling enzymes, artifact for Mtb FBA screen; GDH-TPI coupled enzyme counterscreen, NADH absorbance; inhibition, % at 4.8 µM; actives 1.2% (n = 360,000); AID 588335; in the data active means inhibition above about 30%;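 further: 0% = DMSO wells and 100% = wells lacking the enzyme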
BoNT F protease – blocks Botulinum neurotoxin F light chain protease | inhibition, % at 10 µM | Multiplex microsphere protease cleavage assay, flow cytometry | actives 0.22% (n = 360,000) | AID 588497; in the data active means inhibition above about 35%, passing the limit was not always enough; inconclusive means no clear call, values can overlap the other calls; further: plate controls were buffer without enzyme for full effect and enzyme alone for no effect
FBA Mtb inh – inhibitors of M. tuberculosis fructose-bisphosphate aldolase; P9WQA3; purified M. tuberculosis FBA, fluorescence read-out; inhibition, % at 1 µM; actives 2.3% (n = 360,000); in the data active means inhibition above about 27%;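 further: 0% = vehicle and 100% = reference inhibitor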
Target sequence (P9WQA3 whole entry, looked up): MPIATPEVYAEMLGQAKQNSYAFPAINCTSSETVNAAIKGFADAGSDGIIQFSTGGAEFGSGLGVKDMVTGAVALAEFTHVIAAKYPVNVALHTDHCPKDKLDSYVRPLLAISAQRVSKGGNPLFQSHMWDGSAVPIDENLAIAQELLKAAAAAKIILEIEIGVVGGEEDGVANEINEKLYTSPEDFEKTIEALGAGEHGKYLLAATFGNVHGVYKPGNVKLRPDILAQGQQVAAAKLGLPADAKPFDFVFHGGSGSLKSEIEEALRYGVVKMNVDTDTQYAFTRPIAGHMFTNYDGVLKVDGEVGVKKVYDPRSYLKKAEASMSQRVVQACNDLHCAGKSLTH
Anthrax LF inh2 – blocks Bacillus anthracis lethal factor protease | inhibition, % at 10 µM | multiplex microsphere protease cleavage assay, LF | AID 588501 | P15917 | actives 0.12% (n = 360,000); further: plate controls were buffer without enzyme for full effect and enzyme alone for no effect
BoNT A protease – BoNT A light chain protease inhibition; multiplex microsphere protease substrate cleavage, flow cytometry; inhibition, % at 10 µM; actives 0.17% (n = 360,000); further: plate controls were buffer without enzyme for full effect and enzyme alone for no effect
Bead autofluor – counter-screen for toxin protease inhibitors: compound fluorescence. compound autofluorescence counterscreen, microsphere flow cytometry; active compounds read high. AID 624483. fluorescence intensity (test concentration not listed). actives 3.1% (n = 360,000); in the data active means fluorescence intensity above about 16000; inconclusive means no clear call, values can overlap the other calls
An asterisk follows results filed as active; i = inactive; ? = inconclusive; . = no result given; + = active, no number. Unless noted, no stated cut-off is given here; in the data, active means inhibition above about 30%; inconclusive means no clear call, values can overlap the other calls; inactive means below that.

SMILES	GDH-TPI inh	BoNT F protease	FBA Mtb inh	Anthrax LF inh2	BoNT A protease	Bead autofluor
c1ccc(OCc2noc(CN3CCC(C4CCCCC4)C3)n2)cc1 (configuration not stated)	2	-3	1	-1	-1	2844
C[n+]1ccccc1/C=C/c1c(F)cccc1F	45*	?	-1	0	2	3395
Cn1cc(/C=C(\NC(=O)c2ccccc2)C(=O)NCCCn2ccnc2)c2ccccc21	44*	-11	-2	-5	0	3813
N#CCO/N=C(\c1ccccc1)c1ccncc1	11	-2	2	-2	?	16207*
CCN1C(=O)[C@@H]2[C@@H](c3ccc(SC4CCCCC4)cc3)N3CCCC[C@@]3(C(=O)OC)[C@@H]2C1=O	7	27	1	7	-2	16473*
COc1ccc(-n2nnnc2S(=O)(=O)Cc2ccc(C(=O)O)cc2)cc1	-12	3	3	-11	6	17765*
Cc1c(C(=O)N2CCCCC2)sc(NC(=O)c2ccco2)c1C#N	40*	2	-2	-6	1	3160
Oc1cccc(-c2nc3ccccc3s2)c1	12	-7	1	4	0	4689
CCOC(=O)c1[nH]c2ccccc2c1NC(=O)NC(C)C	16	.	4	.	.	.
COc1ccc(-c2c(C#N)c(N)nc3c2CCCC3)cc1OC	19	1	4	-1	0	16197*
O=C(NCc1cccnc1)c1noc2c1CCCC2	1	2	2	-9	4	21847*
Cc1noc(C)c1C(=O)N1CCCc2ccccc21	7	-5	-3	2	2	2423
COc1ccc(C(=O)Nc2ccccc2C(=O)NC(Cc2c[nH]c3ccccc23)C(=O)O)cc1 (configuration not stated)	-1	2	1	-1	0	3775
COc1cc2[nH]c(=S)n(N(C(C)=O)C(C)=O)c(=O)c2cc1OC	1	1	0	0	2	22631*
COc1cc(/C=C2\SC(N)=NC2=O)ccc1O	39*	-12	-8	-13	-2	3733
COc1ccc(NC(=O)C(OC(=O)Cn2cnc3c2c(=O)n(C)c(=O)n3C)c2ccccc2)cc1Cl (configuration not stated)	14	-6	3	2	1	4155
O=C(NCCC1=CCCCC1)C1CCCN(S(=O)(=O)c2ccc(F)cc2)C1 (configuration not stated)	3	-7	0	-4	0	2538
Cc1c(NC(=O)c2cc(-n3cnnc3)ccc2Cl)cccc1-c1nc2ccccc2s1	8	-3	2	-2	-1	22973*
Cc1ccc(C(=O)CSc2nc(O)cc(=O)[nH]2)cc1C	-8	?	6	0	-8	3845
O=C(NC1CCCC1)C(c1ccccc1)N(C(=O)c1ccco1)C1CCCC1 (configuration not stated)	-6	-7	-3	1	0	7598
COc1ccc(NC(=O)Nc2ccc(F)cc2F)c(C)c1	16	0	1	0	?	21747*
CC(C)c1ccc(/C=N/Nc2ccc(C(=O)O)cc2)cc1	31*	-9	-1	-1	1	2008
COc1ccc(C(=O)Nc2cccc(/C=C/c3nc4ccccc4c(=O)[nH]3)c2)cc1	39*	-7	1	-4	-1	3740
CCn1cc(C(=O)NCc2cccc(F)c2)c(=O)c2cc(F)c(N3CCN(C(=O)c4ccco4)CC3)cc21	1	-5	38*	-8	-1	6122
O=S(=O)(Nc1ccc2c(c1)OCO2)c1ccccc1	8	-8	-2	-2	?	23731*
SMILES	GDH-TPI inh	BoNT F protease	FBA Mtb inh	Anthrax LF inh2	BoNT A protease	Bead autofluor
CC(C)NS(=O)(=O)c1ccc(OCC(=O)N2CCN(Cc3ccc4c(c3)OCO4)CC2)c(Cl)c1	-8	1	-4	0	0	20603*
Cc1cc(-c2ccc(Cl)cc2Cl)c(C#N)c(=O)[nH]1	19	1	15	-4	1	5429
Cc1cc2cc(C(c3nnnn3C3CCCC3)N(Cc3cccnc3)Cc3ccco3)c(=O)[nH]c2cc1C (configuration not stated)	11	0	6	1	0	10121
O=c1oc2cc(Oc3c([N+](=O)[O-])cc(C(F)(F)F)cc3[N+](=O)[O-])ccc2c2c1CCCC2	22	0	+	11	1	9429
CSc1ccccc1NC(=O)c1ccccc1N(C)S(C)(=O)=O	-4	-5	-2	-5	-2	22950*
O=C(Nc1cccc(C(F)(F)F)c1)N1CCC(c2nc(-c3ccc(F)cc3)no2)CC1	1	-3	-2	-3	2	20249*
CCN1CCN(S(=O)(=O)c2cc(OC)ccc2OC)CC1	1	-3	1	-1	0	24223*
CCCCCCN1CC(=O)N2Cc3[nH]c4ccccc4c3C[C@H]2C1=O	3	-9	3	-1	2	3524
O=C(Nc1cnccn1)C1c2ccccc2Oc2ccccc21	-9	2	1	-1	2	19665*
CCOC(=O)Cn1cc(/C=N/NC(=O)c2ccc(C#N)cc2F)c2ccccc21	34*	3	-1	-3	1	11351
CN1CC=C2C(C#N)=C(N)C(C#N)(C#N)[C@H](c3cccs3)[C@H]2C1	13	0	9	6	1	6886
CSc1nc2n(n1)C(c1cc(Br)ccc1F)C(C(=O)N(C)C)=C(C)N2 (configuration not stated)	-12	-4	1	-6	-2	20105*
O=C(CN(c1ccccc1F)S(=O)(=O)c1ccccc1)NC1CCCCCC1	-3	1	2	-3	0	10895
O=C(/C=C/c1ccccc1)Nc1ccc(NC(=O)c2cccs2)cc1	35*	?	-3	10	0	4297
Cc1ccc(NC(=O)C2Cc3ccccc3CN2C(=O)c2ccco2)cc1S(=O)(=O)N(C)C (configuration not stated)	-9	1	-3	0	0	6197
Cc1ccc(-c2cc(-c3ccc(F)cc3)nc(N)c2C#N)o1	8	1	155*	1	0	2716
O=C(O)c1ncc(-c2ccccc2)cn1	7	-9	3	-5	-4	17752*
O=C(O)c1cn(-c2ccccc2)nc1-c1ccc(Cl)cc1	5	-9	3	-9	-6	17250*
CN(C)CCN(Cc1ccccc1)C(=O)c1[nH]c(C(F)(F)F)nc1-c1ccccc1	.	-4	-4	-8	0	6032
O=C(O)c1nc(Cl)c(Cl)c(N/N=C/c2ccccc2C(F)(F)F)c1Cl	31*	9	-2	0	0	5384
COc1ccc(N(Cc2cc(=O)[nH]c3ccccc23)C(=O)c2ccco2)cc1	4	0	0	-3	?	20241*
COc1ccc(OCc2ccc(/C=N\NC(=O)c3sccc3C)o2)cc1	19	1	3	-2	-1	5852
O=C(c1ccccc1)N1CCN(Cc2ccccc2C(F)(F)F)CC1	-4	-4	3	-3	-1	4178
COc1cc(/C=N/NC(=O)c2ccc(C)nc2)cc([N+](=O)[O-])c1O	24	6	-14	-2	-1	4066
COc1ccc(CNC(=O)COC(=O)c2cc3ccccc3o2)cc1	-3	2	2	-1	1	?
